Data reported in the supplement of paper PMC6555819.

What was measured:
Experiment in all cases: PBM binding z-score (relative to random genomic background probes); higher = stronger binding; sequences stand for … in GC…GCGATTGACAGCGTAGAATGAAGG
[1] = tested on: PPARg:RXRa DBDmut IVT, anti-RXR (DBD mutation: RXRa K156A/R161A, NR concentration 270 nM, RXRa partner concentration 90 nM)
How it was run: (§1)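 Scanned fluorescence from custom Agilent 4×180K protein-binding microarrays was regression-normalized. Binding z-scores use random background probes as reference. Ligand-free nuclear receptor dimers were incubated on the arrays for 1 h and detected with antibodies against each partner (one per run).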

[2] = tested on: PPARg:RXRa IVT, anti-PPARg (NR concentration 270 nM, RXRa partner concentration 90 nM)
How it was run: as §1

[3] = tested on: PPARg DBDmut:RXRa IVT, anti-PPARg (DBD mutation: PPARg1 K132A/R137A, NR concentration 270 nM, RXRa partner concentration 90 nM)
How it was run: as §1

[4] = tested on: PPARg DBDmut IVT, anti-PPARg (DBD mutation: PPARg1 K132A/R137A, NR concentration 270 nM)
How it was run: as §1

[5] = tested on: PPARg homodimer (NR concentration 180 nM)
How it was run: as §1

[6] = tested on: PXR:RXRa (NR concentration 270 nM, RXRa partner concentration 90 nM)
How it was run: as §1

[7] = tested on: PXR homodimer (NR concentration 270 nM)
How it was run: as §1

[8] = tested on: RARa:RXR (NR concentration 270 nM, RXRa partner concentration 90 nM)
How it was run: as §1

[9] = tested on: RARa homodimer (NR concentration 270 nM)
How it was run: as §1

[10] = tested on: RARb:RXRa (NR concentration 270 nM, RXRa partner concentration 90 nM)
How it was run: as §1

Row | Sequence | PBM binding z-score [1] | PBM binding z-score [2] | PBM binding z-score [3] | PBM binding z-score [4] | PBM binding z-score [5] | PBM binding z-score [6] | PBM binding z-score [7] | PBM binding z-score [8] | PBM binding z-score [9] | PBM binding z-score [10]
1 | GCTAGCAGGCCATTTGGGTCGCTCAATGACGGGC | 0.479 | 0.26 | -1.18 | -1.25 | -1.01 | -0.81 | -0.85 | -0.542 | -1.69 | -0.0207
2 | CCTACTGGGCCATTAGGTCATTGATATCAACGTT | 5.31 | 5.88 | 0.577 | 0.445 | 1.02 | 1.13 | 0.202 | 1.72 | 0.45 | 2.09
3 | TTTAGTTGGTCACGGAGGTCACACACGACGGGTA | 3.69 | 5.36 | 1.78 | 1.9 | 3.37 | 4.93 | 1.92 | 4.96 | 2.05 | 4.08
4 | CCAGACAGGTGAAAGATAACTCAGTCTGGTACGC | 1.22 | 0.571 | -0.176 | -0.498 | 0.844 | -0.0544 | 0.127 | 0.381 | 0.87 | 0.534
5 | CAAGACAGGTGAAAGGTAACTCAGTCTGGTACGC | 1.61 | 2.88 | 0.223 | 0.183 | 0.995 | 1.09 | 0.0379 | 1.92 | 0.108 | 1.57
6 | CGGCAAAGTTCAACTAAGGTAACGTAAAGCACGC | 0.283 | 1.29 | -0.451 | -0.173 | 3.39 | 5.43 | 2.72 | 3.93 | 0.447 | 5.16
7 | GCTCACGGGTCAAAGGTTATAGCATGAATAGAAT | 2.57 | 4.03 | 0.462 | 0.56 | 2.09 | 6.14 | 0.22 | 8.47 | 0.284 | 4.46
8 | ACAGACAGGTGAGTGAAGGTATCTCAGCTGGACG | 0.178 | 0.541 | -0.168 | -1.07 | -0.226 | -0.609 | -0.293 | -0.438 | -0.61 | 0.255
9 | GATACAGGGTCAAGGCTAGAGTACGCGTATTGAT | 3.54 | 3.94 | 1.02 | 0.742 | 1.69 | 3.72 | 0.503 | 4.37 | 0.567 | 4.43
10 | TCCGCTAGGTCAGTTGGTCAGCTAACGAGCTGCC | 2.32 | 2.55 | -0.0326 | -0.848 | 0.175 | 0.233 | -0.744 | 0.687 | -0.7 | 3.44
11 | CGTCCAAGGTCAGCAGGGCAGTGAAAGCGACGTG | 2.44 | 3.13 | -0.138 | -1.04 | 1.69 | 2.25 | 0.00417 | 3.12 | 0.417 | 5.17
12 | TTCCCAAGGTGAAGGTCGTTGATCCCTCTGTAGA | 0.771 | 2.06 | -0.218 | -0.23 | 1.17 | 1.5 | 0.155 | 1.78 | -0.438 | 2.2
13 | ACTAGCAGACCAAGTTTGGGTCACTCAAACAAAG | -0.311 | 0.415 | -0.191 | -0.505 | -0.222 | 0.6 | -0.393 | 1.12 | -0.119 | 0.992
14 | AGAACGTGGGCACGCTGAGTTGATAGCAGAGTAG | -0.231 | -0.143 | 0.109 | -0.419 | -0.518 | -0.542 | -0.719 | -0.528 | -0.906 | -0.0707
15 | ACTAATAGTTGACTTAGGGCAACCGATACGACGC | 0.0501 | 0.335 | 0.861 | 0.863 | 0.622 | 0.0101 | 0.295 | 0.399 | 0.56 | 1.01
16 | CCGACTGGGGCATAAGGTTAACATAAGCCAGCCC | 3.23 | 3.36 | -0.239 | -1.26 | 0.548 | 0.636 | -0.242 | 1.51 | -0.431 | 1.88
17 | CCTGCTAGGTCAATGGACAGCTAAAGCAGCTCGC | 3.92 | 3.11 | -0.347 | -0.89 | 0.928 | 0.497 | -0.327 | 1.2 | -0.377 | 3.75
18 | ATCTCTAGGTAAAAGTTCACTGAATCCCGAGGAT | 2.27 | 4.44 | 1.42 | 1.19 | 1.29 | 3.44 | 2.38 | 2.99 | 1.08 | 2.97
19 | ACAGATAGGTGAGTGAAGGTAACTCAGCTGGACG | 1.53 | 1.14 | 0.306 | -0.218 | 0.357 | -0.303 | -0.159 | 0.0919 | -0.566 | 0.558
20 | CCTAGTTGGTCAAGGTCACAAACGCTATAGGTAC | 2.22 | 3.73 | 1.23 | 1.64 | 2.99 | 3.94 | 1.93 | 4.17 | 2.34 | 4.05
21 | CGAACTAGTTCATCCAGGACAGTGAATACATTGA | 1.33 | 0.831 | 0.796 | 0.456 | 0.323 | 1.64 | 2.98 | 1.06 | 0.65 | 1.53
22 | CCTATTAGCTGACCATAAGGGCAACCGAAGCTCG | 0.163 | 0.429 | -0.689 | 0.266 | 1.42 | 0.183 | 0.353 | 0.375 | 0.765 | 1.18

Row | Sequence | PBM binding z-score [1] | PBM binding z-score [2] | PBM binding z-score [3] | PBM binding z-score [4] | PBM binding z-score [5] | PBM binding z-score [6] | PBM binding z-score [7] | PBM binding z-score [8] | PBM binding z-score [9] | PBM binding z-score [10]
23 | AGTCAGAGTTCACTAGGTAACGTAAGATTCAGCT | 2.59 | 4.05 | 1.02 | 0.611 | 2.37 | 4.41 | 3.8 | 2.72 | 0.385 | 3.97
24 | ACTTACGGGTCAACGAGGTTATGGCACGCGTATA | 3.48 | 4.51 | 1.34 | 0.297 | 3.2 | 5.1 | 2.74 | 5.52 | 0.8 | 4.32
25 | CGTCAAAGTTCAACTAAGGCAACGTAAAGCACGC | 0.00616 | 2 | 0.22 | -0.059 | 3.19 | 4.83 | 4.13 | 3.62 | 1.59 | 5.21
26 | CTCGAAAGGACGTGCTCAGGTGAGTATACCAAAC | -0.218 | -0.388 | -0.653 | -0.179 | -0.0329 | -0.345 | -0.1 | 0.0274 | -0.22 | 0.749
27 | ATAATGAGGTTATACGTAGATCAGGGAAGAAAGT | 4.24 | 2.58 | 2.03 | 2.05 | 0.998 | 1.7 | 0.97 | 2.12 | 1.63 | 1.75
28 | TCATTTAGGTAAACAGGTGAAAGTCCGTAAGTTA | 3.9 | 3.97 | 1.38 | 1.49 | 1.97 | 1.01 | 0.929 | 1.52 | 1.74 | 1.08
29 | TAGCCTAGGTCATTGGGCCAGTCTAGTACGCATC | 2.31 | 3.52 | -0.286 | -0.617 | 1.58 | 1.19 | -0.0454 | 1.82 | -0.767 | 3.53
30 | ACGAGTTGGTCAGCTGAGGTCACACACAATTCGG | 0.74 | 1.98 | -0.0405 | 0.48 | 2.66 | 5.43 | 2.1 | 4.82 | 0.588 | 3.59
31 | CCTTACGGGTCGCGAGGTTATAGCACGACGAGCG | 0.357 | 1.14 | -0.25 | -0.857 | 1.41 | 2.63 | -0.189 | 3.62 | -0.132 | 2.23
32 | ACAGACAGTTGATGAAGGTAACTCAGGCTATCAT | -0.364 | -0.0113 | 0.732 | 0.538 | 0.771 | 0.245 | 0.258 | 0.287 | 0.632 | 0.225
33 | CCTCGGAGTACAACAGGAGGTCAGAGCTGCCAGA | 0.161 | 0.257 | -0.9 | -1.14 | 1.18 | 2.19 | 0.607 | 2.23 | 0.843 | 2.06
34 | CAAACTAGGTCAAGGTCAAAGTCGGTTTGTGCCA | 8.86 | 8.63 | 3.11 | 0.796 | 3.64 | 5.25 | 2.25 | 5.33 | 2.13 | 5.19
35 | TTACCAAGGTGAGGTGAGGTCGTTGATCCAACTC | 1.36 | 2.9 | -0.05 | -0.0548 | 0.645 | 4.64 | 0.773 | 2.2 | -0.25 | 1.93
36 | TCTATTATTTGATTAGGGCAACCGAAACAGCGGA | 2.19 | 1.39 | 2.04 | 2.12 | 2.2 | 0.756 | 2.04 | 1.17 | 3.39 | 0.93
37 | GGAACGAGGGCGAGTTGATAGCAGAGTTTGATGG | 0.699 | -0.0712 | -0.327 | 0.298 | 0.0249 | 0.0143 | -0.021 | 0.0866 | -0.148 | 0.356
38 | ACTATTAGTTGAGGCGAGGGCAACCGATAGGTTG | 0.169 | 0.559 | 0.713 | 0.82 | 0.794 | 0.918 | 0.305 | 0.644 | 0.393 | 1.4
39 | AATACAGGGTCATCGTAGGCCACAGTACGCACAG | 3.1 | 4.6 | 2.5 | 1.08 | 2.97 | 5.59 | 0.511 | 5.47 | 1.06 | 4.59
40 | AATACAGGGTCACTAGGCCAGCGTAGGTACGAAT | 4.14 | 5.63 | 1.74 | 1 | 1.64 | 3.02 | 0.293 | 3.54 | 0.674 | 4.17
41 | TCTAGTTGGTAACGGAGGTCACACACGACGGGTA | 1.63 | 2.76 | 0.969 | 0.885 | 2.11 | 3.99 | 1.46 | 4.04 | 1.83 | 3.27
42 | ATCTCTAGGTAAGACTCATTTCAGTGAAGAACGC | 2.23 | 1.3 | 0.559 | 1.36 | 1.13 | -0.0936 | 0.605 | 0.211 | 1.77 | 0.27
43 | GCTAGTTGGTCAGAAAAAGGTCACACACCGGTCG | 0.771 | 2.29 | -0.31 | -0.0601 | 4.2 | 4.56 | 1.01 | 5.62 | 1.53 | 4.17
44 | TCTAGTTGGTCACGGATGTCACACACGACGGGTA | 2.2 | 2.89 | 1.14 | 1.42 | 1.14 | 0.836 | -0.124 | 0.724 | 0.648 | 1.88
